Assay outcomes (PubChem BioAssay)
Most compounds without a hit are left out; they make up all but 8.7% or so of the library.
PostGolgi yeast: growth inhibition of a yeast mutant, post-Golgi transport screen. post-Golgi transport phenotypic cell assay. inhibition, % at 10 µM. hit rate 0.9% among 98,000;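 also: yeast cells grown in 1536-well plates; yeast grown about 18 h at 30C before absorbance read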
hDAT+cocaine: changed human dopamine transporter uptake under cocaine IC80; LLC-PK1 hDAT cells, [14C]-dopamine uptake with cocaine IC80; actives deviate in either direction; B-score at 10 µM; hit rate 1.3% among 110,000; AID 449768; Q01959;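 active = Z score or B-score, a plate-position-corrected score, falls beyond the plate's 99.7% confidence bounds, in either direction; inactive = both scores lie inside the 99.7% bounds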;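 also: scored against the spread of the other compound wells on the same plate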
Smad3 FoxH1 inh: inhibitors of human Smad3 transcription factor binding | P84022 | TR-FRET Smad3/Dy647-FoxH1 peptide binding, europium anti-His | inhibition, % at 25 µM | hit rate 0.29% among 88,000 | AID 630;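 active = compounds that reduce the energy-transfer binding signal between the protein and its labelled peptide by more than half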;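 also: 0% = Smad3 plus labelled peptide maximal FRET and 100% = peptide-only background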
TNAP act mid DEA: human TNAP activation, intermediate phosphate acceptor. activation factor at 20 µM. P05186. 64,000 tested, under 10 active. purified TNAP, CDP-star luminescence, 100 mM DEA, 30 min; stronger effect = higher value; scale: 0 levamisole-inhibited, 1 vehicle-only enzyme;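 active = activation factor of at least 2 at 20 µM, relative to controls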
Cav3 T inh: inhibitors of human Cav3.2 T-type calcium channel. Cav3.2-expressing cells, Fluo-4 calcium fluorescence FDSS; stronger effect = lower value. B-score at 10 µM. hit rate 4% among 100,000. AID 449739;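 active = single-dose well whose peak fluorescence ratio is a statistical outlier from its plate by either plate-standardised score or position-corrected B-score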
PostGolgi ctrl: growth of the yeast control strain, post-Golgi counter-screen | efflux-deficient yeast background strain, growth absorbance A615, 16 h | inhibition, % at 10 µM | hit rate 5% among 98,000 | AID 738
* marks the source's active call; other numbers are inactive results. Rule as the data show it, unless noted: active = inhibition above about 30%; inactive = the rest.

Screening CCC(=O)N(Cc1cc2c(C)cc(C)cc2[nH]c1=O)C1CCCCC1 returned PostGolgi yeast 9, hDAT+cocaine 0.59, Smad3 FoxH1 inh 4, TNAP act mid DEA 0.9, Cav3 T inh -1.1 and PostGolgi ctrl 47*.
For CCOC(=O)CSc1nc2ccccc2c(=O)n1CC1COc2ccccc2O1 (configuration not stated) the results were PostGolgi yeast -2, hDAT+cocaine -0.09, Smad3 FoxH1 inh 6, TNAP act mid DEA 0.9, Cav3 T inh 0.28 and PostGolgi ctrl 21.
Screening COc1ccccc1N(CC(=O)Nc1cc(C)on1)S(=O)(=O)c1ccc(Cl)cc1 returned PostGolgi yeast -3, hDAT+cocaine -0.17, Cav3 T inh -2.4* and PostGolgi ctrl 22.
O=C(O)/C(Cc1ccnc2ccccc12)=N\O was read as Smad3 FoxH1 inh -14.
Cc1cc(N2CCCCC2)nc(SCc2ccc(C#N)cc2)n1 was read as PostGolgi yeast 1, hDAT+cocaine 0.027, Smad3 FoxH1 inh -4, TNAP act mid DEA 1, Cav3 T inh -4.7 and PostGolgi ctrl 40*.
`CCCCN(CCCC)S(=O)(=O)c1ccc(SCC(=O)OCC)c([N+](=O)[O-])c1` gave PostGolgi yeast -5, hDAT+cocaine -0.23, Smad3 FoxH1 inh 10, Cav3 T inh -3.1* and PostGolgi ctrl 9.
Screening CCc1ccc2[nH]c(=O)c(CN(Cc3ccccc3OC)C(=O)Nc3ccccc3OC)cc2c1 returned PostGolgi yeast 1, hDAT+cocaine 0.013, Smad3 FoxH1 inh 13, Cav3 T inh -5.2* and PostGolgi ctrl 45*.
`O=C(Nc1ccccc1N1CCCCC1)c1ccccc1F` gave PostGolgi yeast -4, hDAT+cocaine 0.018, Smad3 FoxH1 inh 0, TNAP act mid DEA 0.9, Cav3 T inh -0.36 and PostGolgi ctrl 34*.
Screening COc1ccc(CN2CCN(c3ncccn3)CC2)c(OC)c1 returned PostGolgi yeast -4, hDAT+cocaine 0.12, Smad3 FoxH1 inh 6, TNAP act mid DEA 1 and PostGolgi ctrl 42*.
Screening CCOC(=O)C1=C(C)Nc2nc(SCC)nn2C1c1ccc(OC)cc1 (configuration not stated) returned PostGolgi yeast -1, hDAT+cocaine 0.32, Smad3 FoxH1 inh 5, Cav3 T inh 0.55 and PostGolgi ctrl 0.
`COc1cc(Cl)cc(C#N)c1OCC(=O)O` gave PostGolgi yeast -3, hDAT+cocaine 0.34, Smad3 FoxH1 inh -6, TNAP act mid DEA 1, Cav3 T inh -0.11 and PostGolgi ctrl 2.
Screening COc1ccccc1CN(Cc1nc2ccccc2c(=O)[nH]1)C(=O)Nc1ccccc1C returned PostGolgi yeast 3, hDAT+cocaine 0.45, Smad3 FoxH1 inh 10, Cav3 T inh -5.9* and PostGolgi ctrl 5.
Screening Cc1nn(Cc2ccccc2)c(Cl)c1C(=O)OCc1nnc(-c2ccc(Cl)cc2)o1 returned PostGolgi yeast -16, hDAT+cocaine 2.6*, Smad3 FoxH1 inh 5, TNAP act mid DEA 1, Cav3 T inh -7.3* and PostGolgi ctrl 14.
c1ccc(CN2CCN(c3nc4ccccc4n4cnnc34)CC2)cc1 was read as PostGolgi yeast -4, hDAT+cocaine 0.083, Smad3 FoxH1 inh 2, TNAP act mid DEA 0.9, Cav3 T inh -1.3 and PostGolgi ctrl 34*.
CCN(CC(=O)NCc1cccs1)S(=O)(=O)c1cccc(C(C)=O)c1 was read as PostGolgi yeast 5, hDAT+cocaine -7.5*, Smad3 FoxH1 inh 1, TNAP act mid DEA 1, Cav3 T inh 0.016 and PostGolgi ctrl 8.
`CCc1ccc2[nH]c(=O)c(CN(CCN3CCCC3)C(=O)NC3CCCCC3)cc2c1` gave PostGolgi yeast -6, hDAT+cocaine 0.08, Smad3 FoxH1 inh -7, TNAP act mid DEA 0.9, Cav3 T inh -0.46 and PostGolgi ctrl 7.
COc1ccc(-c2ncncc2-c2csc(C)n2)c(O)c1 was read as PostGolgi yeast -1, hDAT+cocaine -0.46, Smad3 FoxH1 inh 4, TNAP act mid DEA 0.9, Cav3 T inh 0.01 and PostGolgi ctrl 4.
For COc1ccc(NC(=O)CSc2ncc(-c3ccc(F)cc3)n2Cc2ccco2)cc1 the results were hDAT+cocaine -0.69, Smad3 FoxH1 inh 6 and Cav3 T inh 0.082.
